Results from PubChem BioAssay (NCI).
About 83,000 compounds went through this panel and 20% of them were active in at least one assay; those are over-represented in the sample as a whole.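 A percent growth of 40 corresponds to 60% growth inhibition; 0 means no net growth; -100 means all cells died. Active threshold: below 10.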 The source made the active and inactive calls.

Columns and labels:
Test in all cases: NCI-60 one-dose screen, 48 h (100 = growth as untreated, 0 = no growth, -100 = all killed)
Conditions in all cases: 10 µM unless noted
SR leukemia = tested on: SR leukemia
RPMI-8226 leukemia = tested on: RPMI-8226 leukemia
OVCAR-8 ovarian = tested on: OVCAR-8 ovarian
OVCAR-5 ovarian = tested on: OVCAR-5 ovarian
OVCAR-4 ovarian = tested on: OVCAR-4 ovarian
SK-OV-3 ovarian = tested on: SK-OV-3 ovarian
IGROV1 ovarian = tested on: IGROV1 ovarian
OVCAR-3 ovarian = tested on: OVCAR-3 ovarian
HS 578T breast = tested on: HS 578T breast
NCI/ADR-RES ovarian = tested on: NCI/ADR-RES ovarian

Measured: growth

CCC(=O)Oc1c(C)cc(O)c2ccccc12
inactive: SR leukemia 80.7% | RPMI-8226 leukemia 54.6% | OVCAR-8 ovarian 81.4% | OVCAR-5 ovarian 105% | OVCAR-4 ovarian 82.3% | SK-OV-3 ovarian 104% | IGROV1 ovarian 88.2% | OVCAR-3 ovarian 72.6% | HS 578T breast 91.2% | NCI/ADR-RES ovarian 85.2%

O=C(Nc1cccc(Cl)c1)c1ccc(Cl)cc1Cl
inactive: SR leukemia 81.4% | RPMI-8226 leukemia 84.5% | OVCAR-8 ovarian 97.4% | OVCAR-5 ovarian 95.8% | OVCAR-4 ovarian 107% | SK-OV-3 ovarian 95% | IGROV1 ovarian 107% | OVCAR-3 ovarian 98% | HS 578T breast 92.7% | NCI/ADR-RES ovarian 103%

C=C(C)COc1ccc(C(C)(C)C)cc1
inactive: SR leukemia 96.3% | RPMI-8226 leukemia 104% | OVCAR-8 ovarian 95.4% | OVCAR-5 ovarian 106% | OVCAR-4 ovarian 103% | SK-OV-3 ovarian 95.9% | IGROV1 ovarian 112% | OVCAR-3 ovarian 102% | HS 578T breast 90.1% | NCI/ADR-RES ovarian 107%

Cc1ccc(Cc2ccc(C)cc2)cc1
inactive: SR leukemia 102% | RPMI-8226 leukemia 106% | OVCAR-8 ovarian 102% | OVCAR-5 ovarian 99.1% | OVCAR-4 ovarian 109% | SK-OV-3 ovarian 97.2% | IGROV1 ovarian 103% | OVCAR-3 ovarian 116% | HS 578T breast 105% | NCI/ADR-RES ovarian 108%

OCCNc1ccccc1
inactive: SR leukemia 93.2% | RPMI-8226 leukemia 105% | OVCAR-8 ovarian 102% | OVCAR-5 ovarian 107% | OVCAR-4 ovarian 101% | SK-OV-3 ovarian 105% | IGROV1 ovarian 110% | OVCAR-3 ovarian 105% | HS 578T breast 101% | NCI/ADR-RES ovarian 100%

COc1ccc(/C=N/NC(=O)COCC(=O)N/N=C/c2ccc(OC)cc2)cc1
inactive: SR leukemia 96.7% | RPMI-8226 leukemia 101% | OVCAR-8 ovarian 104% | OVCAR-5 ovarian 108% | OVCAR-4 ovarian 90.5% | SK-OV-3 ovarian 108% | IGROV1 ovarian 110% | OVCAR-3 ovarian 108% | HS 578T breast 114% | NCI/ADR-RES ovarian 112%

NNc1ncnc2c1ncn2C1OC(CO)C(O)C1O (stereo not given)
inactive: SR leukemia 17.5% | RPMI-8226 leukemia 51.8% | OVCAR-8 ovarian 25.6% | OVCAR-5 ovarian 54.7% | OVCAR-4 ovarian 45% | IGROV1 ovarian 66.7% | HS 578T breast 53% | NCI/ADR-RES ovarian 24.3%
active: SK-OV-3 ovarian 2.11% | OVCAR-3 ovarian 9.24%

CCNC(=O)Oc1ccc[nH]c1=O
inactive: SR leukemia 76.4% | RPMI-8226 leukemia 93.4% | OVCAR-8 ovarian 25.9% | OVCAR-5 ovarian 102% | OVCAR-4 ovarian 98.3% | SK-OV-3 ovarian 103% | IGROV1 ovarian 97.9% | OVCAR-3 ovarian 112% | HS 578T breast 95.2% | NCI/ADR-RES ovarian 102%

N#Cc1ccc(OC(=O)Nc2c(Cl)cc(Cl)cc2Cl)cc1
inactive: SR leukemia 101% | RPMI-8226 leukemia 107% | OVCAR-8 ovarian 105% | OVCAR-5 ovarian 103% | OVCAR-4 ovarian 109% | SK-OV-3 ovarian 99.7% | IGROV1 ovarian 98.7% | OVCAR-3 ovarian 112% | HS 578T breast 106% | NCI/ADR-RES ovarian 111%

O=C(OC1CCCC1)c1ccccc1Cl
inactive: SR leukemia 104% | RPMI-8226 leukemia 102% | OVCAR-8 ovarian 111% | OVCAR-5 ovarian 96.2% | OVCAR-4 ovarian 107% | SK-OV-3 ovarian 108% | IGROV1 ovarian 106% | OVCAR-3 ovarian 112% | HS 578T breast 91.7% | NCI/ADR-RES ovarian 108%

CC(C)(C)CC1(C)NC(=O)NC1=O (stereo not given)
inactive: SR leukemia 134% | RPMI-8226 leukemia 73.3% | OVCAR-8 ovarian 109% | OVCAR-5 ovarian 89.1% | OVCAR-4 ovarian 106% | SK-OV-3 ovarian 115% | IGROV1 ovarian 125% | OVCAR-3 ovarian 120% | HS 578T breast 105% | NCI/ADR-RES ovarian 99.7%

N=C(N)c1nn(C2OC(CO)C(O)C2O)c2nc[nH]c(=O)c12 (stereo not given)
inactive: OVCAR-5 ovarian 30.2% | IGROV1 ovarian 21.8%
active: SR leukemia -22.7% | RPMI-8226 leukemia -19% | OVCAR-8 ovarian 7.8% | OVCAR-4 ovarian -6.89% | SK-OV-3 ovarian -15.7% | OVCAR-3 ovarian -51.9% | HS 578T breast -19.4% | NCI/ADR-RES ovarian -10.4%

O=[N+]([O-])c1ccc2[nH]c(=S)n(/C=C(/c3ccc(Cl)cc3Cl)S(=O)(=O)Cc3ccc(Cl)cc3Cl)c2c1
inactive: SR leukemia 83.1% | RPMI-8226 leukemia 98.7% | OVCAR-8 ovarian 93.7% | OVCAR-5 ovarian 108% | OVCAR-4 ovarian 95.9% | SK-OV-3 ovarian 99.1% | IGROV1 ovarian 104% | OVCAR-3 ovarian 117% | HS 578T breast 106% | NCI/ADR-RES ovarian 100%

O=C(O)c1cccc(-n2ncc(Cl)c(Cl)c2=O)c1
inactive: SR leukemia 102% | RPMI-8226 leukemia 93.8% | OVCAR-8 ovarian 107% | OVCAR-5 ovarian 106% | OVCAR-4 ovarian 91.1% | SK-OV-3 ovarian 106% | IGROV1 ovarian 130% | OVCAR-3 ovarian 118% | HS 578T breast 98.3% | NCI/ADR-RES ovarian 110%

CC(CCC#N)(CCC#N)C(=O)c1ccccc1
inactive: SR leukemia 104% | RPMI-8226 leukemia 101% | OVCAR-8 ovarian 105% | OVCAR-5 ovarian 109% | OVCAR-4 ovarian 90% | SK-OV-3 ovarian 115% | IGROV1 ovarian 125% | OVCAR-3 ovarian 123% | HS 578T breast 97.8% | NCI/ADR-RES ovarian 106%

COc1cccc2c1Cc1ccccc1-2
inactive: SR leukemia 121% | RPMI-8226 leukemia 99.8% | OVCAR-8 ovarian 112% | OVCAR-5 ovarian 107% | OVCAR-4 ovarian 98.9% | SK-OV-3 ovarian 115% | IGROV1 ovarian 115% | OVCAR-3 ovarian 112% | HS 578T breast 103% | NCI/ADR-RES ovarian 98.6%

CCC(C)C1CCC(O)CC1 (stereo not given)
inactive: SR leukemia 93.7% | RPMI-8226 leukemia 107% | OVCAR-8 ovarian 100% | OVCAR-5 ovarian 108% | OVCAR-4 ovarian 99.4% | SK-OV-3 ovarian 109% | IGROV1 ovarian 110% | OVCAR-3 ovarian 108% | HS 578T breast 104% | NCI/ADR-RES ovarian 103%

ClCC(Cl)[C@@H]1CC2C=CC1C2 (stereo not given in full)
inactive: SR leukemia 112% | RPMI-8226 leukemia 104% | OVCAR-8 ovarian 96.2% | OVCAR-5 ovarian 110% | OVCAR-4 ovarian 104% | SK-OV-3 ovarian 111% | IGROV1 ovarian 114% | OVCAR-3 ovarian 119% | HS 578T breast 108% | NCI/ADR-RES ovarian 105%

Cc1ccc(N)c(S(=O)(=O)O)c1
inactive: SR leukemia 79% | RPMI-8226 leukemia 90.2% | OVCAR-8 ovarian 103% | OVCAR-5 ovarian 89% | OVCAR-4 ovarian 83.7% | SK-OV-3 ovarian 103% | IGROV1 ovarian 206% | OVCAR-3 ovarian 106% | HS 578T breast 113% | NCI/ADR-RES ovarian 94.5%

O=C(CC(CC(=O)c1ccccc1)c1ccccn1)c1ccccc1
inactive: SR leukemia 92.9% | RPMI-8226 leukemia 96.8% | OVCAR-8 ovarian 101% | OVCAR-5 ovarian 105% | OVCAR-4 ovarian 105% | SK-OV-3 ovarian 104% | IGROV1 ovarian 96.8% | OVCAR-3 ovarian 106% | HS 578T breast 84.8% | NCI/ADR-RES ovarian 97.4%

CC(c1ccccc1)N(C)C (stereo not given)
inactive: SR leukemia 67.3% | RPMI-8226 leukemia 155% | OVCAR-8 ovarian 117% | OVCAR-5 ovarian 92.8% | OVCAR-4 ovarian 77.3% | SK-OV-3 ovarian 103% | IGROV1 ovarian 152% | OVCAR-3 ovarian 120% | HS 578T breast 153% | NCI/ADR-RES ovarian 105%

Cc1ccc(C(C)C)c(OCC(=O)O)c1
inactive: SR leukemia 109% | RPMI-8226 leukemia 107% | OVCAR-8 ovarian 101% | OVCAR-5 ovarian 98.7% | OVCAR-4 ovarian 112% | SK-OV-3 ovarian 108% | IGROV1 ovarian 109% | OVCAR-3 ovarian 113% | HS 578T breast 101% | NCI/ADR-RES ovarian 111%

NNC(=O)c1ccccc1N
inactive: SR leukemia 156% | RPMI-8226 leukemia 88.9% | OVCAR-8 ovarian 107% | OVCAR-5 ovarian 89.8% | OVCAR-4 ovarian 106% | SK-OV-3 ovarian 114% | IGROV1 ovarian 127% | OVCAR-3 ovarian 124% | HS 578T breast 117% | NCI/ADR-RES ovarian 105%

COc1cc(OC)c(NC(=O)C(Sc2nc(C)cc(C)c2C#N)c2ccccc2)cc1Cl (stereo not given)
inactive: SR leukemia 98.4% | RPMI-8226 leukemia 119% | OVCAR-8 ovarian 88.6% | OVCAR-5 ovarian 106% | OVCAR-4 ovarian 105% | SK-OV-3 ovarian 85.3% | IGROV1 ovarian 93.4% | OVCAR-3 ovarian 113% | HS 578T breast 86.7% | NCI/ADR-RES ovarian 96.9%

OC(CBr)CCBr (stereo not given)
inactive: SR leukemia 78.3% | RPMI-8226 leukemia 98.8% | OVCAR-8 ovarian 99.8% | OVCAR-5 ovarian 106% | OVCAR-4 ovarian 93.5% | SK-OV-3 ovarian 101% | IGROV1 ovarian 89.5% | OVCAR-3 ovarian 112% | HS 578T breast 103% | NCI/ADR-RES ovarian 106%

C1=NCCc2ccccc21
inactive: SR leukemia 97% | RPMI-8226 leukemia 99% | OVCAR-8 ovarian 99.1% | OVCAR-5 ovarian 105% | OVCAR-4 ovarian 98.7% | SK-OV-3 ovarian 93% | IGROV1 ovarian 105% | OVCAR-3 ovarian 100% | HS 578T breast 83.8% | NCI/ADR-RES ovarian 106%

Nc1ccc2c(c1)Cc1cc(N)c(N)cc1-2
inactive: SR leukemia 82.2% | RPMI-8226 leukemia 101% | OVCAR-8 ovarian 96.7% | OVCAR-5 ovarian 107% | OVCAR-4 ovarian 105% | SK-OV-3 ovarian 93.7% | IGROV1 ovarian 97.9% | OVCAR-3 ovarian 112% | HS 578T breast 106% | NCI/ADR-RES ovarian 101%

CN(C)CCOC(=O)Nc1ccc(Cc2ccc(NC(=O)OCCN(C)C)cc2)cc1
active: SR leukemia -39.4% [100 µM]
inactive: RPMI-8226 leukemia 16.8% [100 µM] | OVCAR-8 ovarian 98.2% [100 µM] | OVCAR-5 ovarian 85.1% [100 µM] | OVCAR-4 ovarian 94.6% [100 µM] | SK-OV-3 ovarian 137% [100 µM] | IGROV1 ovarian 83.2% [100 µM] | OVCAR-3 ovarian 90.4% [100 µM] | HS 578T breast 73.1% [100 µM] | NCI/ADR-RES ovarian 98.5% [100 µM]

COc1cccc(C(=O)O)c1OC
inactive: SR leukemia 101% | RPMI-8226 leukemia 101% | OVCAR-8 ovarian 101% | OVCAR-5 ovarian 85.9% | OVCAR-4 ovarian 95% | SK-OV-3 ovarian 91.6% | IGROV1 ovarian 99.4% | OVCAR-3 ovarian 106% | HS 578T breast 88.9% | NCI/ADR-RES ovarian 99.4%

CC(=O)Nc1ccc(O)c(C)c1
inactive: SR leukemia 94.6% | RPMI-8226 leukemia 105% | OVCAR-8 ovarian 100% | OVCAR-5 ovarian 104% | OVCAR-4 ovarian 100% | SK-OV-3 ovarian 105% | IGROV1 ovarian 110% | OVCAR-3 ovarian 107% | HS 578T breast 107% | NCI/ADR-RES ovarian 102%
